{"source": "paper PMC12820563", "about": "“FoxP3 forms a head-to-head dimer in vivo and stabilizes its multimerization on adjacent microsatellites”", "note": "Whole data set: some 16,000 sequences, median “rpm ratio (pull-down/input)” near 0.5, cut for the highest 2% near 5.5. What follows is part of a selection rich in the highest values, with near analogues and random picks from the rest."}
{"target": "T1, MBP-FoxP3dN (Mus musculus, UniProt Q99JB6 188-423)", "T1 sequence": "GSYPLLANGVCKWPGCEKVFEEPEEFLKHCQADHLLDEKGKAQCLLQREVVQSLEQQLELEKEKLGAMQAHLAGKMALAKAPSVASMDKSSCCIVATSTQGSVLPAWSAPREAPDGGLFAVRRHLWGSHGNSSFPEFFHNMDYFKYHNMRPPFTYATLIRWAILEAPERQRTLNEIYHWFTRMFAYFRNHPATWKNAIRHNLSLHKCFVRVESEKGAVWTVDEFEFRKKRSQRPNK", "assay": "PD-seq (MBP pull-down with sequencing); 20 mM Tris-HCl pH 7.5, 100 mM NaCl, 1.5 mM MgCl2, 0.4 uM protein, 0.1 uM dsDNA library, 30 min, room temperature, amylose pull-down; high values mean tight binding", "conditions": "protein: recombinant; tags: His6-MBP; chain copies: 2; dsDNA, one strand shown", "how_it_was_run": "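Amylose resin was used to capture complexes formed during 30 min at room temperature in Tris pH 7.5 buffer with NaCl and MgCl2 between 0.4 µM His6-MBP-tagged mouse FoxP3 or FoxP1 fragment lacking the N-terminus, expressed in E. coli, and 0.1 µM Klenow-filled double-stranded degenerate DNA library. After three washes, the DNA was released with proteinase K, barcoded by PCR and sequenced on Illumina. Binding is pooled-replicate reads-per-million enrichment, pull-down over input.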"}
{"sequence": "GATGATTGTTCTCCCAGCTGATGAATTGTCATTTTCGAGTAAACAAATTTTCCTAATCTTTCTGTTCAAGCGCCATCTAC", "binding signal": "0.999 RPM ratio (pull-down/input)"}
{"sequence": "GATGATTGTTCTCCCAGCTGATGAATTTGTTGGCTCGAGTAAACAAATTTTCCTAATCTTTCTGTTCAAGCGCCATCTAC", "binding signal": "7 RPM ratio (pull-down/input)"}
{"sequence": "GATGATTGTTCTCCCAGCTGATGAATTCACGCATTCGAGTAAACAAATTTTCCTAATCTTTCTGTTCAAGCGCCATCTAC", "binding signal": "5.67 RPM ratio (pull-down/input)"}
{"sequence": "GATGATTGTTCTCCCAGCTGATGAATTAGACTTGTCGAGTAAACAAATTTTCCTAATCTTTCTGTTCAAGCGCCATCTAC", "binding signal": "0.529 RPM ratio (pull-down/input)"}
{"sequence": "GATGATTGTTCTCCCAGCTGATGAATTGTGTATTTCGAGTAAACAAATTTTCCTAATCTTTCTGTTCAAGCGCCATCTAC", "binding signal": "5.82 RPM ratio (pull-down/input)"}
{"sequence": "GATGATTGTTCTCCCAGCTGATGAATTGTGCACCTCGAGTAAACAAATTTTCCTAATCTTTCTGTTCAAGCGCCATCTAC", "binding signal": "2.92 RPM ratio (pull-down/input)"}
{"sequence": "GATGATTGTTCTCCCAGCTGATGAATTCTATTTGTCGAGTAAACAAATTTTCCTAATCTTTCTGTTCAAGCGCCATCTAC", "binding signal": "5.87 RPM ratio (pull-down/input)"}
{"sequence": "GATGATTGTTCTCCCAGCTGATGAATTTGATGACTCGAGTAAACAAATTTTCCTAATCTTTCTGTTCAAGCGCCATCTAC", "binding signal": "3.97 RPM ratio (pull-down/input)"}
{"sequence": "GATGATTGTTCTCCCAGCTGATGAATTTAAGGTGTCGAGTAAACAAATTTTCCTAATCTTTCTGTTCAAGCGCCATCTAC", "binding signal": "0.772 RPM ratio (pull-down/input)"}
{"sequence": "GATGATTGTTCTCCCAGCTGATGAATTTTTGTTCTCGAGTAAACAAATTTTCCTAATCTTTCTGTTCAAGCGCCATCTAC", "binding signal": "0.494 RPM ratio (pull-down/input)"}
{"sequence": "GATGATTGTTCTCCCAGCTGATGAATTATTTATTTCGAGTAAACAAATTTTCCTAATCTTTCTGTTCAAGCGCCATCTAC", "binding signal": "2.74 RPM ratio (pull-down/input)"}
{"sequence": "GATGATTGTTCTCCCAGCTGATGAATTGGGACTGTCGAGTAAACAAATTTTCCTAATCTTTCTGTTCAAGCGCCATCTAC", "binding signal": "0.673 RPM ratio (pull-down/input)"}
{"sequence": "GATGATTGTTCTCCCAGCTGATGAATTTTGTCCGTCGAGTAAACAAATTTTCCTAATCTTTCTGTTCAAGCGCCATCTAC", "binding signal": "0.813 RPM ratio (pull-down/input)"}
{"sequence": "GATGATTGTTCTCCCAGCTGATGAATTATGATGTTCGAGTAAACAAATTTTCCTAATCTTTCTGTTCAAGCGCCATCTAC", "binding signal": "3.29 RPM ratio (pull-down/input)"}
{"sequence": "GATGATTGTTCTCCCAGCTGATGAATTCCGGGTGTCGAGTAAACAAATTTTCCTAATCTTTCTGTTCAAGCGCCATCTAC", "binding signal": "0.669 RPM ratio (pull-down/input)"}
{"sequence": "GATGATTGTTCTCCCAGCTGATGAATTAGGATGTTCGAGTAAACAAATTTTCCTAATCTTTCTGTTCAAGCGCCATCTAC", "binding signal": "0.82 RPM ratio (pull-down/input)"}
{"sequence": "GATGATTGTTCTCCCAGCTGATGAATTCGTCGTATCGAGTAAACAAATTTTCCTAATCTTTCTGTTCAAGCGCCATCTAC", "binding signal": "1.17 RPM ratio (pull-down/input)"}
{"sequence": "GATGATTGTTCTCCCAGCTGATGAATTTTATTAGTCGAGTAAACAAATTTTCCTAATCTTTCTGTTCAAGCGCCATCTAC", "binding signal": "4.27 RPM ratio (pull-down/input)"}
